# From the supplement of paper PMC10037445
# Whole data set: some 2,900 compounds, median “NF-kB SEAP reporter activity, fold change vs agonist alone” near 0.99, cut for the highest 2% near 2.6. Shown is part of a subset that was picked to be rich in the highest values.
# What was measured:
# RAW-Dual [1] = experiment: NF-kB SEAP reporter activity, fold change vs agonist alone; higher = enhanced NF-kB activity; settings: library stock concentration (final ~1000-fold dilution): 10 mM
# Procedure, shortened: (§1)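 Reporter activity is given as fold change relative to agonist-alone wells. To measure it, 50 nL of library stock was pin-tooled onto RAW-Dual macrophages (50,000 cells/well, DMEM, 384-well plates), a PRR agonist followed 1 h later, and cells stayed at 37 °C, 5% CO2. Twenty hours on, supernatant was assayed for IRF (QuantiLuc luminescence) and NF-κB (QuantiBlue, 620 nm absorbance), and wells under 70% of agonist-control IncuCyte confluency in both mask sets were marked cytotoxic.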
# RAW-Dual [2] = experiment: NF-kB SEAP reporter activity, fold change vs agonist alone; cytotoxicity flag (confluency mask): not cytotoxic; higher = enhanced NF-kB activity
# Procedure, shortened: as §1
# RAW-Dual [3] = experiment: NF-kB SEAP reporter activity, fold change vs agonist alone; cytotoxicity flag (confluency mask): cytotoxic (confluency <70% of control); higher = enhanced NF-kB activity
# Procedure, shortened: as §1
# [4] = cytotoxicity flag (confluency mask): not cytotoxic, agonist: Imiquimod (TLR7) […]
# [5] = cytotoxicity flag (confluency mask): not cytotoxic, agonist: MPLA (TLR4) […]
# [6] = agonist: ODN 1826 (TLR9) 0.5 ug/mL
# [7] = agonist: Pam2CSK4 (TLR2/6) 0.1 ug/mL
# [8] = agonist: Pam3CSK4 (TLR2/1) 0.1 ug/mL
structure (smiles),measurement,setting,value
N#Cc1cc(N2CCC(C(=O)N3N=CCC3c3cc(F)cc(F)c3)CC2)ncn1 (centres undefined),NF-kB SEAP reporter activity,RAW-Dual [1]; [4],1.09
same,NF-kB SEAP reporter activity,RAW-Dual [1]; [5],1.26
N#Cc1cc(N2CCC(C(=O)N3N=CCC3c3cc(F)cc(F)c3)CC2)ncn1 (centres undefined) (library stock concentration (final ~1000-fold dilution): 10 mM),NF-kB SEAP reporter activity,RAW-Dual [2]; agonist: LPS (TLR4) 0.1 ug/mL,1.25
same,NF-kB SEAP reporter activity,RAW-Dual [2]; [6],1.05
same,NF-kB SEAP reporter activity,RAW-Dual [2]; [7],0.796
same,NF-kB SEAP reporter activity,RAW-Dual [2]; [8],0.84
Cn1cc(-c2[nH]c3cc(NC(=O)C(N)C4CCCCC4)cc4c3c2C=NNC4=O)cn1 (centres undefined) (library stock concentration (final ~1000-fold dilution): 10 mM),NF-kB SEAP reporter activity,RAW-Dual [2]; agonist: LPS (TLR4) 0.1 ug/mL,3.51
same,NF-kB SEAP reporter activity,RAW-Dual [2]; [6],2.74
same,NF-kB SEAP reporter activity,RAW-Dual [2]; [7],1.6
same,NF-kB SEAP reporter activity,RAW-Dual [2]; [8],1.8
Cn1cc(-c2[nH]c3cc(NC(=O)C(N)C4CCCCC4)cc4c3c2C=NNC4=O)cn1 (centres undefined),NF-kB SEAP reporter activity,RAW-Dual [1]; [4],2.17
same,NF-kB SEAP reporter activity,RAW-Dual [1]; [5],2.16
CC(C)C(NC(=O)C(CC(=O)O)NC(=O)C(CCCCN)NC(=O)C(N)CCCNC(=N)N)C(=O)NC(Cc1ccc(O)cc1)C(=O)O (centres undefined) (library stock concentration (final ~1000-fold dilution): 10 mM),NF-kB SEAP reporter activity,RAW-Dual [2]; agonist: LPS (TLR4) 0.1 ug/mL,1.27
same,NF-kB SEAP reporter activity,RAW-Dual [2]; [6],1.1
same,NF-kB SEAP reporter activity,RAW-Dual [2]; [7],1.19
same,NF-kB SEAP reporter activity,RAW-Dual [2]; [8],1.17
CC(C)C(NC(=O)C(CC(=O)O)NC(=O)C(CCCCN)NC(=O)C(N)CCCNC(=N)N)C(=O)NC(Cc1ccc(O)cc1)C(=O)O (centres undefined),NF-kB SEAP reporter activity,RAW-Dual [1]; [4],1.14
same,NF-kB SEAP reporter activity,RAW-Dual [1]; [5],0.967
CNC(=O)C(NC(=O)C(CC(C)C)C(O)C(=O)NO)C(C)(C)C (centres undefined),NF-kB SEAP reporter activity,RAW-Dual [1]; [4],1.08
same,NF-kB SEAP reporter activity,RAW-Dual [1]; [5],1.38
CC(C)CCN1c2nc(Nc3cc(F)c(O)c(F)c3)ncc2N(C)C(=O)C1C (centres undefined) (library stock concentration (final ~1000-fold dilution): 10 mM),NF-kB SEAP reporter activity,RAW-Dual [2]; agonist: LPS (TLR4) 0.1 ug/mL,4.3
same,NF-kB SEAP reporter activity,RAW-Dual [2]; [6],2.63
same,NF-kB SEAP reporter activity,RAW-Dual [2]; [7],1.02
same,NF-kB SEAP reporter activity,RAW-Dual [2]; [8],2.05
O=C(Nc1cc(C(F)(F)F)ccc1N1CCN(Cc2ccccn2)CC1)c1ccc(-c2ccncc2)o1,NF-kB SEAP reporter activity,RAW-Dual [1]; [4],0.609
same,NF-kB SEAP reporter activity,RAW-Dual [1]; [5],1.03
COc1cc(-c2cc(-c3ccc(Cl)cc3)nc(=O)[nH]2)ccc1O,NF-kB SEAP reporter activity,RAW-Dual [1]; [4],1.09
same,NF-kB SEAP reporter activity,RAW-Dual [1]; [5],1.15
Oc1c(F)cc(-c2cnccc2-c2ccc(N3CCOCC3)cc2)cc1F (library stock concentration (final ~1000-fold dilution): 10 mM),NF-kB SEAP reporter activity,RAW-Dual [2]; agonist: LPS (TLR4) 0.1 ug/mL,1.12
same,NF-kB SEAP reporter activity,RAW-Dual [2]; [6],0.913
same,NF-kB SEAP reporter activity,RAW-Dual [2]; [7],0.947
same,NF-kB SEAP reporter activity,RAW-Dual [2]; [8],0.73
Oc1c(F)cc(-c2cnccc2-c2ccc(N3CCOCC3)cc2)cc1F,NF-kB SEAP reporter activity,RAW-Dual [1]; [4],1.08
same,NF-kB SEAP reporter activity,RAW-Dual [1]; [5],0.911
CC(C)CCN1c2nc(Nc3cc(F)c(O)c(F)c3)ncc2N(C)C(=O)C1C (centres undefined),NF-kB SEAP reporter activity,RAW-Dual [1]; [4],2.84
same,NF-kB SEAP reporter activity,RAW-Dual [1]; [5],2.55
O=C(Nc1cc(C(F)(F)F)ccc1N1CCN(Cc2ccccn2)CC1)c1ccc(-c2ccncc2)o1 (library stock concentration (final ~1000-fold dilution): 10 mM),NF-kB SEAP reporter activity,RAW-Dual [2]; agonist: LPS (TLR4) 0.1 ug/mL,1.25
same,NF-kB SEAP reporter activity,RAW-Dual [2]; [6],0.731
same,NF-kB SEAP reporter activity,RAW-Dual [2]; [7],0.657
same,NF-kB SEAP reporter activity,RAW-Dual [2]; [8],0.818
COc1cc(-c2cc(-c3ccc(Cl)cc3)nc(=O)[nH]2)ccc1O (library stock concentration (final ~1000-fold dilution): 10 mM),NF-kB SEAP reporter activity,RAW-Dual [2]; agonist: LPS (TLR4) 0.1 ug/mL,1.6
same,NF-kB SEAP reporter activity,RAW-Dual [2]; [6],0.991
same,NF-kB SEAP reporter activity,RAW-Dual [2]; [7],1.22
same,NF-kB SEAP reporter activity,RAW-Dual [2]; [8],1.39
CNC(=O)C(NC(=O)C(CC(C)C)C(O)C(=O)NO)C(C)(C)C (centres undefined) (library stock concentration (final ~1000-fold dilution): 10 mM),NF-kB SEAP reporter activity,RAW-Dual [2]; agonist: LPS (TLR4) 0.1 ug/mL,1.09
same,NF-kB SEAP reporter activity,RAW-Dual [2]; [6],1.01
same,NF-kB SEAP reporter activity,RAW-Dual [2]; [7],1.04
same,NF-kB SEAP reporter activity,RAW-Dual [2]; [8],1.01
CCN(CC)CC#CCOC(=O)C(O)(c1ccccc1)C1CCCCC1.Cl (centres undefined) (library stock concentration (final ~1000-fold dilution): 10 mM),NF-kB SEAP reporter activity,RAW-Dual [2]; agonist: LPS (TLR4) 0.1 ug/mL,2.01
same,NF-kB SEAP reporter activity,RAW-Dual [2]; [6],0.958
same,NF-kB SEAP reporter activity,RAW-Dual [2]; [7],0.963
same,NF-kB SEAP reporter activity,RAW-Dual [2]; [8],1.3
CCN(CC)CC#CCOC(=O)C(O)(c1ccccc1)C1CCCCC1.Cl (centres undefined),NF-kB SEAP reporter activity,RAW-Dual [1]; [4],1.75
same,NF-kB SEAP reporter activity,RAW-Dual [1]; [5],1.46
O=C(O)CCCN1CCC(OC(c2ccc(Cl)cc2)c2ccccn2)CC1 (centres undefined),NF-kB SEAP reporter activity,RAW-Dual [1]; [4],0.895
same,NF-kB SEAP reporter activity,RAW-Dual [1]; [5],1.07
O=C(O)CCCN1CCC(OC(c2ccc(Cl)cc2)c2ccccn2)CC1 (centres undefined) (library stock concentration (final ~1000-fold dilution): 10 mM),NF-kB SEAP reporter activity,RAW-Dual [2]; agonist: LPS (TLR4) 0.1 ug/mL,0.969
same,NF-kB SEAP reporter activity,RAW-Dual [2]; [6],0.924
same,NF-kB SEAP reporter activity,RAW-Dual [2]; [7],1.07
same,NF-kB SEAP reporter activity,RAW-Dual [2]; [8],0.895
COc1cc2nccc(Oc3ccc(NC(=O)C4(C(=O)Nc5ccc(F)cc5)CC4)cc3)c2cc1OC,NF-kB SEAP reporter activity,RAW-Dual [1]; [4],0.555
same,NF-kB SEAP reporter activity,RAW-Dual [1]; [5],0.59
COc1cc2nccc(Oc3ccc(NC(=O)C4(C(=O)Nc5ccc(F)cc5)CC4)cc3)c2cc1OC (library stock concentration (final ~1000-fold dilution): 10 mM),NF-kB SEAP reporter activity,RAW-Dual [2]; agonist: LPS (TLR4) 0.1 ug/mL,0.511
same,NF-kB SEAP reporter activity,RAW-Dual [2]; [6],0.42
same,NF-kB SEAP reporter activity,RAW-Dual [2]; [7],0.302
same,NF-kB SEAP reporter activity,RAW-Dual [2]; [8],0.275
COc1cc2c(Oc3ccc(NC(=O)C4(C(=O)Nc5ccc(F)cc5)CC4)cc3F)ccnc2cc1OCCCN1CCOCC1,NF-kB SEAP reporter activity,RAW-Dual [1]; [4],0.252
same,NF-kB SEAP reporter activity,RAW-Dual [1]; [5],0.252
CN1CCN(C2CCN(C(=O)Nc3cc(Oc4ccc(NC(=O)C5(C(=O)Nc6ccc(F)cc6)CC5)c(F)c4)ccn3)CC2)CC1 (library stock concentration (final ~1000-fold dilution): 10 mM),NF-kB SEAP reporter activity,RAW-Dual [3]; agonist: LPS (TLR4) 0.1 ug/mL,1.43
same,NF-kB SEAP reporter activity,RAW-Dual [3]; [6],0.896
same,NF-kB SEAP reporter activity,RAW-Dual [3]; [7],0.607
same,NF-kB SEAP reporter activity,RAW-Dual [3]; [8],0.664
CN1CCN(C2CCN(C(=O)Nc3cc(Oc4ccc(NC(=O)C5(C(=O)Nc6ccc(F)cc6)CC5)c(F)c4)ccn3)CC2)CC1,NF-kB SEAP reporter activity,"RAW-Dual [1]; cytotoxicity flag (confluency mask): cytotoxic (confluency <70% of control), agonist: Imiquimod (TLR7) […]",2.76
same,NF-kB SEAP reporter activity,"RAW-Dual [1]; cytotoxicity flag (confluency mask): cytotoxic (confluency <70% of control), agonist: MPLA (TLR4) […]",2.32
COc1cc2c(Oc3ccc(NC(=O)C4(C(=O)Nc5ccc(F)cc5)CC4)cc3F)ccnc2cc1OCCCN1CCOCC1 (library stock concentration (final ~1000-fold dilution): 10 mM),NF-kB SEAP reporter activity,RAW-Dual [2]; agonist: LPS (TLR4) 0.1 ug/mL,0.266
same,NF-kB SEAP reporter activity,RAW-Dual [2]; [6],0.184
same,NF-kB SEAP reporter activity,RAW-Dual [2]; [7],0.0818
same,NF-kB SEAP reporter activity,RAW-Dual [2]; [8],0.137
CC(Nc1nc(NC(C)C(F)(F)F)nc(-c2cccc(Cl)n2)n1)C(F)(F)F (centres undefined),NF-kB SEAP reporter activity,RAW-Dual [1]; [4],1.04
same,NF-kB SEAP reporter activity,RAW-Dual [1]; [5],1.11
CC(Nc1nc(NC(C)C(F)(F)F)nc(-c2cccc(Cl)n2)n1)C(F)(F)F (centres undefined) (library stock concentration (final ~1000-fold dilution): 10 mM),NF-kB SEAP reporter activity,RAW-Dual [2]; agonist: LPS (TLR4) 0.1 ug/mL,1.26
same,NF-kB SEAP reporter activity,RAW-Dual [2]; [6],1.18
same,NF-kB SEAP reporter activity,RAW-Dual [2]; [7],0.998
same,NF-kB SEAP reporter activity,RAW-Dual [2]; [8],1.09
